# Compound activity from PubChem.
# In the library only some 19% were active in any assay of this set; here they are far more common.
# DT40 TDP1 no CPT: qHTS for Inhibitors of human tyrosyl-DNA phosphodiesterase 1 (TDP1): qHTS in cells in absence of CPT; DT40 Tdp1-/- hTDP1 cells, no CPT, ATP luminescence, 48 h; Potency, µM (titrated, usually from 46.2 µM), without a hit: top-dose activity change, negative = growth inhibition, usual class: inhibitors; 420,000 tested, 15% active; further: potency means the concentration at half of the fitted maximal effect; nearly all actives have a fitted effect of over 55% in size
#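 DT40 Tdp1-/-;hTDP1 cells, no CPT (DMSO vehicle only), 400 cells/well; compounds pin-transferred; ≥48 hr, 37 °C; CellTiter-Glo 30 min RT dark, luminescence read.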
# IL-1B inflam inh: qHTS for Inhibitors of Inflammasome Signaling: IL-1-beta AlphaLISA Primary Screen. THP-1 LPS/ATP IL-1B secretion, AlphaLISA, 16 h; active compounds read low. activity change, % at 57.5 µM. 360,000 tested, 4.7% active. AID 743279, 2014; in the data active means activity change below about -50%; inconclusive means mostly about -30% to -49%
#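 THP-1 cells pretreated 1 hr with compounds (up to 57.5 uM final), then stimulated with LPS (250 ng/mL final) plus ATP (1.25 mM final); secreted IL-1B measured by AlphaLISA after 16 hr, decreased signal indicating inhibition.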
# HT1080NT lethal: qHTS for induction of synthetic lethality in tumor cells producing 2HG: qHTS for the HT-1080-NT fibrosarcoma cell line | 360,000 tested, 1.6% active | HT-1080-NT fibrosarcoma viability, CellTiter-Glo ATP luminescence, 48 h | Potency, µM (highest dose often 46.1 µM), inactives show at the highest dose activity, negative = less viability, hits mostly cytotoxic | AID 686970, 2013;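 further: NT is the 2HG producing partner of a matched IDH1 knockdown line; potency means the concentration at half of the fitted maximal effect; 0% = DMSO-treated cells and -100% = media-only wells without cells; nearly all actives have a fitted effect of over 55% in size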
#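 750 cells/well, RPMI + 5% FBS; 2 h settle, compound pin-transfer, 48 h at 37 degrees C. CellTiter-Glo 10 min RT, luminescence. Normalized to DMSO and media-only wells.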
# uPA surface inh: qHTS for Inhibitors of Cell Surface uPA Generation; cell surface uPA generation assay, qHTS; Potency, µM (titrated, usually from 38.3 µM), inactives show at the top dose activity change, negative = inhibition, hits mostly inhibitors; 330,000 tested, 0.31% active; active means well fitted inhibition curve with a large enough effect; inconclusive means small, poorly fitted or top-dose-only effect; inactive means no such curve, though single readings can be large or run the other way; tested in mouse RAW 264.7 cells; further: potency means the concentration at half of the fitted maximal effect; nearly all actives have a fitted effect of over 55% in size
# TDP1 cell CPT: qHTS for Inhibitors of human tyrosyl-DNA phosphodiesterase 1 (TDP1): qHTS in cells in presence of CPT. 420,000 tested, 12% active. chicken DT40 Tdp1-/-;hTDP1 cells + 20 nM CPT, ATP luminescence, 48 h. Potency, µM (highest dose often 46.2 µM), for the others: top-dose activity change, negative = growth inhibition, usual class: inhibitors. AID 686979, 2013; further: potency means the concentration at half of the fitted maximal effect; nearly all actives have a fitted effect of over 55% in size
#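 Cell growth measured by CellTiter-Glo luminescence after a minimum 48 h, 37 C compound exposure with 20 nM CPT in Tdp1-knockout DT40 cells stably expressing hTDP1, seeded 400/well; qHTS titration format.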
# HT1080 IDH1KD tx: qHTS for induction of synthetic lethality in tumor cells producing 2HG: qHTS for the HT-1080-IDH1KD cell line; AID 686971, 2013; Potency, µM (highest dose often 46.1 µM), without a hit: at the top dose activity, negative = toxicity, actives largely listed as cytotoxic; HT-1080 IDH1 knockdown viability, ATP luminescence, 48 h; 360,000 tested, 2% active;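 further: potency means the concentration at half of the fitted maximal effect; 0% = DMSO wells and -100% = cell-free medium wells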
#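 HT-1080-IDH1KD cells (IDH1 knocked down), 750/well in RPMI with 5% FBS, treated with compound 48 h at 37 degrees C. Viability by CellTiter-Glo luminescence, normalised to DMSO and no-cell wells; concentration-response curves classed.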
# * marks the source's active call; other numbers are inactive results; ? = inconclusive; . = no result given; [ ] = another dose, or the depositor's remark. Unless noted, the call rests on the fitted dose curve; in most records, active means well fitted curve in the direction sought with a large enough effect; inconclusive means small, poorly fitted or top-dose-only effect, or another doubt; inactive means no such curve, though single readings can be large; an effect the other way counts as inactive or inconclusive. Unless noted, on the % scale 0 is the no-effect control and ±100 the full control effect.
SMILES,DT40 TDP1 no CPT,IL-1B inflam inh,HT1080NT lethal,uPA surface inh,TDP1 cell CPT,HT1080 IDH1KD tx
Oc1oc(-c2ccccc2)nc1C=Nc1ccccc1,-13%,-55*,11%,-11%,-10%,23%
CCC1CN(C(=O)N2CCC(C(=O)NCc3cccs3)CC2)c2cc(C)ccc2O1 (stereo not drawn),23µM*,.,.,.,18µM*,.
NS(=O)(=O)c1ccc(CNC(=O)c2sccc2-c2ccccc2)cc1,-22%,-13,-1%,-2%,-7%,-8%
Cc1n[nH]c(=O)c2c(NC(=O)CSc3nc4ccccc4c(=O)n3CCCO)oc(C)c12,?,6,-21%,-1%,?,-17%
Cc1ccc(NC(=O)Cn2nc(-c3ccccc3)nc(Cc3ccccc3)c2=O)cc1,-16%,.,.,.,10%,.
CC(=O)N1CCN(c2ccc(NCc3cccs3)cc2)CC1,-28%,6,15%,-8%,-19%,4%
COc1ccc(C(=O)Cc2cc3ccccc3oc2=O)cc1,-2%,-10,3%,-4%,2%,0%
CCCCN1C(=O)C(C(=O)OCc2ccccc2)CC2=C1CCCC2=O (stereo not drawn),-6%,30,13%,20%,-9%,3%
COc1ccc(NC(=O)CN(C)C(=O)c2ccc(N3CCCCC3)c([N+](=O)[O-])c2)cc1,15µM*,-2,-1%,0%,?,-2%
Cc1ccc(OCC(=O)NC(=S)Nc2ccc(Br)cn2)cc1C,-1%,105,-12%,4%,9%,15%
CCOc1ccccc1CNn1cnnc1SCC(=O)NC(C)(C)C,-2%,-3,4%,.,3%,4%
COc1ccc(C=O)cc1OS(=O)(=O)c1ccc(NC(C)=O)cc1,3.7µM*,20,-26%,1%,?,?
O=C(CN1C(=O)NC2(CCCC2)C1=O)NCCN1C(=O)S/C(=C\c2ccccc2F)C1=O,?,-3,-3%,2%,?,-11%
COc1ccc(CCNC(=O)c2ccc(CNc3nc(=S)[nH]c4ccccc34)cc2)cc1OC,?,6,-15%,0%,15µM*,-13%
O=C(NCCCN1CCOCC1)c1cccc(S(=O)(=O)N2CCc3ccccc32)c1,23µM*,19,-1%,.,?,0%
Cc1ccc(NC(=O)Nc2c(Cl)cccc2Cl)cn1,10µM*,19,-9%,-24%,?,-9%
O=C(Nc1cccc(F)c1)c1ccc2snnc2c1,-7%,.,.,.,0%,.
O=c1c2ccccc2nc(-c2ccc(Cl)cc2)n1CCCCOc1ccc(F)cc1,-10%,.,.,.,-19%,.
O=c1[nH]c(/C=C/c2ccccc2[N+](=O)[O-])nc2ccccc12,-16%,2,-2%,4%,-11%,-6%
O=C(COc1ccc([N+](=O)[O-])cc1)NCc1ccncc1,-9%,5,8%,-1%,0%,3%
CC1=Nc2cc(C(=O)NCCCOC(C)C)ccc2Sc2ccc(C)cc21,4.6µM*,43,0.73µM*,-5%,5.2µM*,1µM*
CN(CC(=O)NCC(=O)Nc1ccc(F)cc1)C1CCS(=O)(=O)C1 (stereo not drawn),-3%,0,6%,5%,3%,10%
COc1ccc(S(=O)(=O)Nc2cc(S(=O)(=O)c3ccccc3)c(O)c(C)c2C)cc1,-25%,.,.,.,-22%,.
CC(C)Oc1ccc(CNS(=O)(=O)c2csc(C(N)=O)c2)cc1,21µM*,31,8%,1%,16µM*,-6%
CC(C)(CN1CCNCC1)NS(=O)(=O)c1ccc(Cl)cc1,?,0,-4%[9.24 µM],?,23µM*,?
SMILES,DT40 TDP1 no CPT,IL-1B inflam inh,HT1080NT lethal,uPA surface inh,TDP1 cell CPT,HT1080 IDH1KD tx
COc1ccc(Cc2nnc(SCC(=O)NC3CCCC3)o2)cc1,-4%,-6,3%,2%,0%,5%
COc1ccc(Cl)cc1C(=O)Nc1ccc2nc(Nc3cccc(Cl)c3)cc(C)c2c1,12µM*,.,.,.,21µM*,.
Cc1ccc(/C=N/n2cnc3sc4c(c3c2=O)CCCC4)o1,-18%,-58*,?,2%,-21%,-14%
CCn1c2ccccc2c2cc(NC(=O)C3CCN(S(=O)(=O)c4cccs4)CC3)ccc21,21µM*,-9,0%,6%,16µM*,-2%
COC(=O)c1ccccc1O,-8%,.,.,.,-11%,.
COc1ccc(C(N)c2csc(Nc3ccc(C(=O)NCCCO)cn3)n2)cc1 (stereo not drawn),?,-15,-8%,.,?,0%
CC(=O)Nc1c(-c2ccccc2)c2cc(Br)ccc2[nH]c1=O,-4%,-29,-5%,9%,-1%,-9%
CCN(CC)C(=O)C(Sc1nnnn1-c1ccc(O)cc1)c1ccccc1 (stereo not drawn),?,-74*,-1%,-1%,-29%,3%
Cc1ccccc1-c1cncnc1NCc1ccccc1,-20%,.,.,.,-7%,.
Cc1nc2cc(C(F)(F)F)ccc2n1CCNc1nc(-c2ccc([N+](=O)[O-])c(Cl)c2)cs1,21µM*,?,?,-1%,?,?
O=C(NCc1cccnc1)C1CC(c2ccccc2Cl)=NO1 (stereo not drawn),?,23,-22%,-9%,?,-4%
CN(C)c1ccc(CC(=O)N2CCCCC2c2cc(C(=O)Nc3cccc(C#N)c3)no2)cc1 (stereo not drawn),23µM*,-12,1%,.,?,-4%
O=C(c1cccc(C(=O)N2CCN(c3ccccc3F)CC2)c1)N1CCN(c2ccccc2F)CC1,23µM*,-8,-9%,5%,?,-21%
O=C1c2ccccc2C(=O)C12OC2c1ccc(Cl)cc1Cl (stereo not drawn),9.2µM*,-101*,21µM*,-1%,5.2µM*,?
